Assay results from PubChem BioAssay (Tox21).
“And” between values parts separate entries of the source, which are not always exact repeats. Identical values can stand only once. Records with an inconclusive call do not appear. Where a call stands in place of a potency, no number is given. Some structures have more than one record in an assay (separate samples or runs), and their calls can disagree. The source made the active and inactive calls. Calls come from the whole dose curve; as a rule, active = well fitted curve in the direction sought with a large enough effect in the repeat runs; inconclusive = weak or mixed curves; inactive = no such curve, though single readings can be large; an effect the other way counts as inactive or inconclusive. Residues, ends and D or L forms follow the SMILES beside them.

What was measured:
[1] = biological target: Cytochrome P450 2C9 (Homo sapiens) (UniProt P11712); assay: Cytochrome P450 Family 2 Subfamily C Member 9 (CYP2C9) small molecule antagonists: luciferase reporter qHTS assay (AID 1671198); note: potency is the fitted concentration of half-maximal effect
Procedure, shortened: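 P450-Glo proluciferin substrate with CYP2C9 enzyme; 10 min RT preincubation, then NADPH regeneration 1 h at 37C; luciferin detection reagent 20 min RT, luminescence in relative luminescence units.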

[2] = biological target: Cytochrome P450 1A2 (Homo sapiens) (UniProt P05177); assay: Cytochrome P450 Family 1 Subfamily A Member 2 (CYP1A2) small molecule antagonists: luciferase reporter qHTS assay (AID 1671199); note: potency is the fitted concentration of half-maximal effect
Procedure, shortened: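 Steps: enzyme-substrate mix dispensed; test compounds and furafylline control pinned in; 10 min room temperature; NADPH regeneration solution added, 1 h; reaction stopped with luciferin detection reagent; luminescence read after 20 min.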

[3] = biological target: Voltage-gated inwardly rectifying potassium channel KCNH2 (Homo sapiens) (UniProt Q12809); assay: Human Ether-a-go-go-Related Gene (hERG) channel small molecule antagonists: fluorescence cell-based qHTS assay (AID 1671200);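 note: hERG-expressing U2OS cells given a thallium stimulus after FluxOR II dye loading; series mostly up to about 77 µM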
Procedure, shortened: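 Read-out: thallium influx as a surrogate for potassium, tracked as fluorescence (480 nm ex/540 nm em) every second for 2 min after Stimulus Buffer addition in dye-loaded hERG-U2OS cells.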

[4] = biological target: Cytochrome P450 3A4 (Homo sapiens) (UniProt P08684); assay: Cytochrome P450 Family 3 Subfamily A Member 4 (CYP3A4) small molecule antagonists: luciferase reporter qHTS assay (AID 1671201); note: potency is the fitted concentration of half-maximal effect
Procedure, shortened: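 Luminescent readout (RLU) proportional to CYP3A4 activity, from luciferin generated off a proluciferin substrate. Enzyme–substrate mix plus compound 10 min at room temp, NADPH regeneration 1 h, detection reagent 20 min.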
Note: nearly all actives have a fitted effect of over 50% in size.

Sequence of Cytochrome P450 3A4 (Homo sapiens) (P08684 whole entry, looked up): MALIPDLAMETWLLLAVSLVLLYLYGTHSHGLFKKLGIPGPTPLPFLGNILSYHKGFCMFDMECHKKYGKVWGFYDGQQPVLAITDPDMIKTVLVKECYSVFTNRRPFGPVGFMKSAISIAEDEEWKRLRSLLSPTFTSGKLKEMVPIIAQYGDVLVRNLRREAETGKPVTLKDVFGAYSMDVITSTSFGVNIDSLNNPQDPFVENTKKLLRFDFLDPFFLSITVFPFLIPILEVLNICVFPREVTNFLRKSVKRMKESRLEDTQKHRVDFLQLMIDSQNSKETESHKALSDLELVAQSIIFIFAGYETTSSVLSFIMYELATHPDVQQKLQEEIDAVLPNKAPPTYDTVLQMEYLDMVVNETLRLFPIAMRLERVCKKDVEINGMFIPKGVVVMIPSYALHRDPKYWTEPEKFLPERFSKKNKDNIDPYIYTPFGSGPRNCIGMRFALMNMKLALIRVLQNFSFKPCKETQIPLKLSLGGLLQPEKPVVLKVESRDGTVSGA
Sequence of Voltage-gated inwardly rectifying potassium channel KCNH2 (Homo sapiens) (Q12809 whole entry, looked up): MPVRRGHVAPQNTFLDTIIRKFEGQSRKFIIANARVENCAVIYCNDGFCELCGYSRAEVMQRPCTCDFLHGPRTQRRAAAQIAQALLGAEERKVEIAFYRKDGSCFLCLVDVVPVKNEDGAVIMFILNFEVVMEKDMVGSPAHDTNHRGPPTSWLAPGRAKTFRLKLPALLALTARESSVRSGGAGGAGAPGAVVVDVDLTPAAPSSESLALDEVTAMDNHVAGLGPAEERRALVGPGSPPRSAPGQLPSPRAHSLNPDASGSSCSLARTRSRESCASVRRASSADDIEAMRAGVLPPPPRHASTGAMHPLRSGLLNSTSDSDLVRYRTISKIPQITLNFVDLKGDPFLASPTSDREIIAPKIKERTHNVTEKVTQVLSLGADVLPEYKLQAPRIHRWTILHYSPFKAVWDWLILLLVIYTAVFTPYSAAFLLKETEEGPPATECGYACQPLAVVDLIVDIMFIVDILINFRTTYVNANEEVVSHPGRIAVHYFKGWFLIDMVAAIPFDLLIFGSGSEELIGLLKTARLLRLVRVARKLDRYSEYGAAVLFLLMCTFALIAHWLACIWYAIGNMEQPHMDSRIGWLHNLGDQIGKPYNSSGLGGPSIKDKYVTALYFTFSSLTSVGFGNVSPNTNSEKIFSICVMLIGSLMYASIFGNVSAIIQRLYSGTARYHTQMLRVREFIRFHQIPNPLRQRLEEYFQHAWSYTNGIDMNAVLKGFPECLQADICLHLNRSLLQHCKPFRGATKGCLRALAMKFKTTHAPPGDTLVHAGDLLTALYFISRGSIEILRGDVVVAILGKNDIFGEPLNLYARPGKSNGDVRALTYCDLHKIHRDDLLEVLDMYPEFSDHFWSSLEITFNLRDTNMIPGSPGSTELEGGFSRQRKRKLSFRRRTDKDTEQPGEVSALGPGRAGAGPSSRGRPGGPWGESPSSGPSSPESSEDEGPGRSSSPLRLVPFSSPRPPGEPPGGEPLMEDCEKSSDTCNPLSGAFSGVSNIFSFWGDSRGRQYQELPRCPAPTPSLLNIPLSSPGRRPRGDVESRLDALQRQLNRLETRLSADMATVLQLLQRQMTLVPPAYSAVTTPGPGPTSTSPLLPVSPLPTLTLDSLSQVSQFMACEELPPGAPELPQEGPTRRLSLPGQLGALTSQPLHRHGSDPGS
Sequence of Cytochrome P450 2C9 (Homo sapiens) (P11712 whole entry, looked up): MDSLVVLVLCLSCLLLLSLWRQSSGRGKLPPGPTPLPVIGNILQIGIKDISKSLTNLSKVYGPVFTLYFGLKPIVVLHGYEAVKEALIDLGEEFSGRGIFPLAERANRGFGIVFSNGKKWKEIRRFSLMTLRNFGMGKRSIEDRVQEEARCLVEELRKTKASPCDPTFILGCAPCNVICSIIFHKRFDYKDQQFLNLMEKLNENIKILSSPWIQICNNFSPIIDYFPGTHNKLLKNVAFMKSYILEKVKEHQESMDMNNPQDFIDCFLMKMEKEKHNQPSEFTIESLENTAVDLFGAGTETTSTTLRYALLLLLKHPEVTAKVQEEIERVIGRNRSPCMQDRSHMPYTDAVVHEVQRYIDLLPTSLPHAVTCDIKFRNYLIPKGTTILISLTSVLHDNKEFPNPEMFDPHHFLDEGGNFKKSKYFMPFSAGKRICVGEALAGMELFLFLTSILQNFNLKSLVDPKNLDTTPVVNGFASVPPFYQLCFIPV
Sequence of Cytochrome P450 1A2 (Homo sapiens) (P05177 whole entry, looked up): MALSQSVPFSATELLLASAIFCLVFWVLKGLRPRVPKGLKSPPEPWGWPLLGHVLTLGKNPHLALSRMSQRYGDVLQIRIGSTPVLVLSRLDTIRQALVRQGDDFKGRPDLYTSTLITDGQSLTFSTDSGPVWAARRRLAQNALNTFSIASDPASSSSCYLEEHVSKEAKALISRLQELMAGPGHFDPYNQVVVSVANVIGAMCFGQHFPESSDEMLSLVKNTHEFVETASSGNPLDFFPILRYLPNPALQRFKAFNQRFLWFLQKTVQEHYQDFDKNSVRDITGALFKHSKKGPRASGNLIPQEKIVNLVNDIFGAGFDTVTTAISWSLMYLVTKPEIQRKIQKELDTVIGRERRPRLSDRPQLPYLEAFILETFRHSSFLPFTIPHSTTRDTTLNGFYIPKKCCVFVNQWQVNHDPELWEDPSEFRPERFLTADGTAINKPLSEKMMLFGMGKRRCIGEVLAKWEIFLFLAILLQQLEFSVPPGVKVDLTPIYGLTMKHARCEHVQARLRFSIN

Compound	Potency [1]	Potency [2]	outcome [3]	Potency [4]
COC(=O)[C@H](Cc1ccccc1)NC(=O)[C@@H](N)CC(=O)O (H-Asp-Phe-OMe)	inactive	inactive	inactive	inactive
Nc1ccc(C(=O)O)cc1	inactive	inactive	inactive	inactive
CCCCC(CC)COC(=O)/C=C/c1ccc(OC)cc1 (stereo unspecified)	19.9 µM (active) and 12.6 µM (active) and 11 µM (active)	19.9 µM (active) and 12.6 µM (active) and 13.8 µM (active)	inactive	inactive
CCCNC(=O)NS(=O)(=O)c1ccc(Cl)cc1	39.7 µM (active) and 35.6 µM (active)	inactive and 15.5 µM (active)	inactive	inactive
O=S(=O)(O)c1ccc2cc(O)ccc2c1	inactive	inactive and 39.9 µM (active)	inactive	inactive
NC(=O)c1ccccc1O	inactive	inactive	inactive	inactive
Nc1ccc(S(=O)(=O)Nc2nccs2)cc1	inactive	inactive	inactive	inactive
O=C(O)c1cc(N=Nc2ccc(S(=O)(=O)Nc3ccccn3)cc2)ccc1O	14.2 µM (active) and 17.8 µM (active) and 8.71 µM (active)	inactive	inactive	inactive
O=C(c1ccccc1)C(O)c1ccccc1 (stereo unspecified)	inactive	31.4 µM (active) and 12.9 µM (active)	inactive	inactive
C[C@]12C=CC(=O)C=C1CC[C@@H]1[C@@H]2[C@@H](O)C[C@@]2(C)[C@H]1CC[C@]2(O)C(=O)CO	62.4 µM (active) and inactive	inactive	inactive	inactive
CC(O)C(=O)O (stereo unspecified)	inactive	inactive and 24.5 µM (active)	inactive	inactive
O=C(O)CS	inactive	inactive	inactive	inactive
CC(O)CO (stereo unspecified)	inactive	inactive	inactive	27.2 µM (active) and inactive
O=c1cc[nH]c(=S)[nH]1	40.2 µM (active) and inactive	71.5 µM (active) and 36.7 µM (active) and 24.5 µM (active)	inactive	inactive
CC1(C)[C@@H]2CC[C@@]1(C)C(=O)C2	inactive	inactive	inactive	inactive
Nc1ccn([C@H]2CC[C@@H](CO)O2)c(=O)n1	inactive	inactive	inactive	inactive
CC(O)CN(CCN(CC(C)O)CC(C)O)CC(C)O (stereo unspecified)	inactive	inactive	inactive	inactive
O=c1ccc2ccccc2o1	inactive	36.3 µM (active) and 31.7 µM (active) and inactive	inactive	inactive
O=C(O)CCCCC(=O)O	inactive	inactive	inactive	inactive
CCC1(c2ccccc2)C(=O)NCNC1=O	inactive	inactive	inactive	inactive
CC(=O)OCC(COC(C)=O)OC(C)=O	inactive	62.5 µM (active) and inactive	inactive	inactive
CCCN(CCC)S(=O)(=O)c1ccc(C(=O)O)cc1	inactive	inactive	inactive	–
CCCCC1C(=O)N(c2ccccc2)N(c2ccccc2)C1=O	9.96 µM (active) and 31.7 µM (active) and 17.4 µM (active)	inactive	inactive	–
C1N2CN3CN1CN(C2)C3	inactive	inactive and 15.5 µM (active)	inactive	inactive

Compound	Potency [1]	Potency [2]	outcome [3]	Potency [4]
NNC(=O)c1ccncc1	35.7 µM (active) and 13.3 µM (active)	40 µM (active) and 26.5 µM (active) and 27.5 µM (active)	inactive	–
C/C=C/c1ccc(OC)cc1	inactive and 13.8 µM (active)	inactive and 17.4 µM (active)	inactive	–
CCCC(O)C(CC)CO (stereo unspecified)	inactive	inactive	inactive	inactive
Cc1cn([C@H]2C[C@H](N=[N+]=[N-])[C@@H](CO)O2)c(=O)[nH]c1=O	63.3 µM (active) and inactive	inactive	inactive	inactive
CCCCOC(=O)CC(CC(=O)OCCCC)(OC(C)=O)C(=O)OCCCC	2.75 µM (active) and 2.86 µM (active) and 2.52 µM (active)	–	–	–
O=C(O)CCC(=O)O	inactive	inactive	inactive	inactive
O=C(C1CCCCC1)N1CC(=O)N2CCc3ccccc3C2C1 (stereo unspecified)	inactive	31.7 µM (active) and 28.3 µM (active) and 17.4 µM (active)	inactive	–
O=C1CN(/N=C/c2ccc([N+](=O)[O-])o2)C(=O)N1	inactive	inactive	inactive	inactive
Cc1noc(NS(=O)(=O)c2ccc(N)cc2)c1C	inactive	inactive	inactive	inactive
O=C(O)c1cccc([N+](=O)[O-])c1	inactive	inactive	inactive	inactive
CC(C)(Oc1ccc(C2CC2(Cl)Cl)cc1)C(=O)O (stereo unspecified)	30.5 µM (active) and 22.4 µM (active) and 15.5 µM (active)	inactive	inactive	inactive
CC(C)[C@@H]1CC[C@@H](C)C[C@H]1O	inactive	inactive	inactive	inactive
NC(=O)NC1NC(=O)NC1=O (stereo unspecified)	inactive	–	inactive	–
Cc1cc(=O)n(-c2ccccc2)n1C	–	inactive	inactive	inactive
Oc1ccc(/C=C/c2cc(O)cc(O)c2)cc1	–	–	inactive	–
O=C(O)c1cccnc1	–	–	inactive	–
c1ccc2[nH]ccc2c1	35 µM (active) and inactive	35 µM (active) and 35.6 µM (active) and 17.4 µM (active)	inactive	inactive
Nc1ccc(S(=O)(=O)c2ccc(N)cc2)cc1	inactive	inactive	inactive	inactive
NC(N)=O	inactive	inactive	inactive	inactive
N=C(N)c1ccc(OCCCCCOc2ccc(C(=N)N)cc2)cc1	–	inactive	–	–
CCOc1ccc(NC(=O)CC(C)O)cc1 (stereo unspecified)	inactive	–	inactive	inactive
NC(=O)c1cnccn1	inactive	inactive	inactive	inactive
Cn1c(=O)c2[nH]cnc2n(C)c1=O	–	inactive	–	inactive
Nc1ccc(O)c(C(=O)O)c1	62.7 µM (active) and 63.3 µM (active)	inactive	inactive	inactive

Compound	Potency [1]	Potency [2]	outcome [3]	Potency [4]
O=C(O)C(=O)O	inactive	inactive	inactive	inactive
Cc1cc(=O)[nH]c(=S)[nH]1	inactive	inactive	inactive	inactive
Cc1ccc(C)c(OCCCC(C)(C)C(=O)O)c1	31.9 µM (active) and 35.6 µM (active) and 17.4 µM (active)	71 µM (active) and inactive	inactive	inactive
COc1c2occc2cc2ccc(=O)oc12	5.06 µM (active) and 10 µM (active) and 4.9 µM (active)	–	inactive	–
Cn1cc[nH]c1=S	inactive and 71 µM (active)	–	inactive	–
CC(=O)Nc1nnc(S(N)(=O)=O)s1	inactive	inactive	inactive	inactive
OCCc1ccccc1	inactive	inactive	inactive	inactive
CC(=O)NS(=O)(=O)c1ccc(N)cc1	–	inactive	inactive	inactive
Cc1ccc(O)cc1	–	–	inactive	–
CNC[C@H](O)c1cccc(O)c1	–	–	inactive	–
Cc1ccccc1C(OCCN(C)C)c1ccccc1 (stereo unspecified)	inactive	inactive and 31.7 µM (active)	–	inactive
O=C(O)/C=C\C(=O)O	inactive	inactive	inactive	inactive
O=S(=O)(O)NC1CCCCC1	–	–	inactive	–
O=C(O)c1[nH]n(-c2ccc(S(=O)(=O)O)cc2)c(=O)c1N=Nc1ccc(S(=O)(=O)O)cc1	inactive and 18.7 µM (active)	inactive	inactive	inactive
Cc1ccc(S(=O)(=O)NC(=O)NN2CCCCCC2)cc1	–	–	inactive	–
COc1ccc2[nH]cc(CCNC(C)=O)c2c1	32.2 µM (active) and 35.6 µM (active)	–	inactive	inactive
O=C(O)CCCCCCCC(=O)O	–	inactive	inactive	inactive
CCCCCCCCCCCCCCCC(=O)O	inactive	39.9 µM (active) and inactive	inactive	inactive
O=NO	–	–	inactive	–
CCCC(CCC)C(=O)O	79.6 µM (active) and inactive	5.62 µM (active) and inactive	inactive	inactive
NC(N)=NC(=O)c1nc(Cl)c(N)nc1N	inactive	inactive	inactive	inactive
O=C1NC(=O)c2ccccc21	inactive	inactive	inactive	inactive
OC(Cn1cncn1)(Cn1cncn1)c1ccc(F)cc1F	–	inactive	inactive	–
